# According to PubChem BioAssay:
# Calls of active or inactive are those of the source.
# Experiments:
# [1] = small molecules captured by biotinylated probe aFSTL3 – biochemical, small-molecule microarray, fluorescence 635/667, stem cell growth factor project, primary screen (AID 1064); conditions: higher = more signal;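 also: measures binding of the biotinylated anti-FSTL3 antibody to printed compounds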
# [2] = binders from COS7 lysate, DM2A8 probe, primary screen, torsin A project, cell lysate, small-molecule microarray, fluorescence 635/667 (AID 1065); conditions: higher = more signal, COS7 lysate expressing mutant human TOR1A
# [3] = small molecules captured by biotinylated probe aFGF2 – biochemical, small-molecule microarray, fluorescence 635/667, stem cell growth factor project, primary screen (AID 1067); conditions: higher = more signal;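 also: measures binding of biotinylated aFGF2 protein to printed compounds on slides; z-score merges feature fluorescence and signal-to-noise across triplicate slides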
# [4] = small molecules captured by biotinylated probe aFGF10 – biochemical, small-molecule microarray, fluorescence 635/667, stem cell growth factor project, primary screen (AID 1071); conditions: higher = more signal;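 also: score merges 667 nm spot intensity and signal to noise from triplicate slides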
# [5] = molecular target: Neurogenic locus notch homolog protein 2 (Homo sapiens) (UniProt Q04721); test: small molecules binding Notch2 protein – biochemical, small-molecule microarray, 635 nm fluorescence, stem cell growth factors, primary screen (AID 1073); conditions: higher = more signal
# [6] = molecular target: Pro-neuregulin-1, membrane-bound isoform (Homo sapiens) (UniProt Q02297); test: small molecules binding neuregulin-1 protein – biochemical, small-molecule microarray, fluorescence 635/667, psychiatric disease protein project, primary screen (AID 1075); conditions: NRG1 binding, 635 nm fluorescence, higher = more signal;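 also: score combines 667 nm spot fluorescence with signal to noise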
# [7] = system: Neuregulin-1 EGF-like domain; test: small molecules binding NRG1 EGF domain – biochemical, small-molecule microarray, 635 nm fluorescence, primary screen (AID 1081); conditions: higher = more signal;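 also: binding of the protein to compounds printed on small-molecule microarray slides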
# [8] = FRG1 expression reporter modulators in myotubes – cell-based, C2C12 myotubes, firefly/Renilla luciferase, luminescence, FRG1 inhibition for FSHD, primary screen (AID 1084); conditions: FRG1 promoter luciferase, higher = more signal, called active from +8 up or from −8 down
# [9] = small molecules captured by biotinylated probe aFST – biochemical, small-molecule microarray, fluorescence 635/667, stem cell growth factor project, primary screen (AID 1086); conditions: higher = more signal;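 also: score merges 667 nm fluorescence with signal-to-noise of each printed compound spot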
# [10] = binders of probe aHhip on microarray, primary screen, stem cell growth factor project, biochemical, small-molecule microarray, fluorescence 635/667 (AID 1087); conditions: higher = more signal;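 also: score merges spot fluorescence at 667nm with spot signal to noise ratio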
# Pro-neuregulin-1, membrane-bound isoform (Homo sapiens), sequence (Q02297 whole entry, looked up, the tested form may be a part, canonical isoform): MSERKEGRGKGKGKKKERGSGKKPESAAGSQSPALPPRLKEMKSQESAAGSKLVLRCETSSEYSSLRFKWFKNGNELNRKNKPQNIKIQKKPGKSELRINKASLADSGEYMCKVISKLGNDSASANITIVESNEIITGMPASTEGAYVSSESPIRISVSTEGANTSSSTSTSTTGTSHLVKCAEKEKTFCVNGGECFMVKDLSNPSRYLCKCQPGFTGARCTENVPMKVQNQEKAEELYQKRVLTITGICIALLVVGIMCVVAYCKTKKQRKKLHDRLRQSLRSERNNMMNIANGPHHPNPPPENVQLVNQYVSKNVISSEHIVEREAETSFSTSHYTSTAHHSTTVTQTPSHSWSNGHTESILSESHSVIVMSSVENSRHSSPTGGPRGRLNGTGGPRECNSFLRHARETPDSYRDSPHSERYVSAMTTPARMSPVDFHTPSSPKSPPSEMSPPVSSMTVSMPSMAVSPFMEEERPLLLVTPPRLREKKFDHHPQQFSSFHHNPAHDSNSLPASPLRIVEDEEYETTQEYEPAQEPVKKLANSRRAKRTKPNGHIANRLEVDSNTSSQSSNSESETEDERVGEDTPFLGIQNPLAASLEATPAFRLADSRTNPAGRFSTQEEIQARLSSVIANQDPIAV
# Neurogenic locus notch homolog protein 2 (Homo sapiens), sequence (Q04721 whole entry, looked up, canonical isoform): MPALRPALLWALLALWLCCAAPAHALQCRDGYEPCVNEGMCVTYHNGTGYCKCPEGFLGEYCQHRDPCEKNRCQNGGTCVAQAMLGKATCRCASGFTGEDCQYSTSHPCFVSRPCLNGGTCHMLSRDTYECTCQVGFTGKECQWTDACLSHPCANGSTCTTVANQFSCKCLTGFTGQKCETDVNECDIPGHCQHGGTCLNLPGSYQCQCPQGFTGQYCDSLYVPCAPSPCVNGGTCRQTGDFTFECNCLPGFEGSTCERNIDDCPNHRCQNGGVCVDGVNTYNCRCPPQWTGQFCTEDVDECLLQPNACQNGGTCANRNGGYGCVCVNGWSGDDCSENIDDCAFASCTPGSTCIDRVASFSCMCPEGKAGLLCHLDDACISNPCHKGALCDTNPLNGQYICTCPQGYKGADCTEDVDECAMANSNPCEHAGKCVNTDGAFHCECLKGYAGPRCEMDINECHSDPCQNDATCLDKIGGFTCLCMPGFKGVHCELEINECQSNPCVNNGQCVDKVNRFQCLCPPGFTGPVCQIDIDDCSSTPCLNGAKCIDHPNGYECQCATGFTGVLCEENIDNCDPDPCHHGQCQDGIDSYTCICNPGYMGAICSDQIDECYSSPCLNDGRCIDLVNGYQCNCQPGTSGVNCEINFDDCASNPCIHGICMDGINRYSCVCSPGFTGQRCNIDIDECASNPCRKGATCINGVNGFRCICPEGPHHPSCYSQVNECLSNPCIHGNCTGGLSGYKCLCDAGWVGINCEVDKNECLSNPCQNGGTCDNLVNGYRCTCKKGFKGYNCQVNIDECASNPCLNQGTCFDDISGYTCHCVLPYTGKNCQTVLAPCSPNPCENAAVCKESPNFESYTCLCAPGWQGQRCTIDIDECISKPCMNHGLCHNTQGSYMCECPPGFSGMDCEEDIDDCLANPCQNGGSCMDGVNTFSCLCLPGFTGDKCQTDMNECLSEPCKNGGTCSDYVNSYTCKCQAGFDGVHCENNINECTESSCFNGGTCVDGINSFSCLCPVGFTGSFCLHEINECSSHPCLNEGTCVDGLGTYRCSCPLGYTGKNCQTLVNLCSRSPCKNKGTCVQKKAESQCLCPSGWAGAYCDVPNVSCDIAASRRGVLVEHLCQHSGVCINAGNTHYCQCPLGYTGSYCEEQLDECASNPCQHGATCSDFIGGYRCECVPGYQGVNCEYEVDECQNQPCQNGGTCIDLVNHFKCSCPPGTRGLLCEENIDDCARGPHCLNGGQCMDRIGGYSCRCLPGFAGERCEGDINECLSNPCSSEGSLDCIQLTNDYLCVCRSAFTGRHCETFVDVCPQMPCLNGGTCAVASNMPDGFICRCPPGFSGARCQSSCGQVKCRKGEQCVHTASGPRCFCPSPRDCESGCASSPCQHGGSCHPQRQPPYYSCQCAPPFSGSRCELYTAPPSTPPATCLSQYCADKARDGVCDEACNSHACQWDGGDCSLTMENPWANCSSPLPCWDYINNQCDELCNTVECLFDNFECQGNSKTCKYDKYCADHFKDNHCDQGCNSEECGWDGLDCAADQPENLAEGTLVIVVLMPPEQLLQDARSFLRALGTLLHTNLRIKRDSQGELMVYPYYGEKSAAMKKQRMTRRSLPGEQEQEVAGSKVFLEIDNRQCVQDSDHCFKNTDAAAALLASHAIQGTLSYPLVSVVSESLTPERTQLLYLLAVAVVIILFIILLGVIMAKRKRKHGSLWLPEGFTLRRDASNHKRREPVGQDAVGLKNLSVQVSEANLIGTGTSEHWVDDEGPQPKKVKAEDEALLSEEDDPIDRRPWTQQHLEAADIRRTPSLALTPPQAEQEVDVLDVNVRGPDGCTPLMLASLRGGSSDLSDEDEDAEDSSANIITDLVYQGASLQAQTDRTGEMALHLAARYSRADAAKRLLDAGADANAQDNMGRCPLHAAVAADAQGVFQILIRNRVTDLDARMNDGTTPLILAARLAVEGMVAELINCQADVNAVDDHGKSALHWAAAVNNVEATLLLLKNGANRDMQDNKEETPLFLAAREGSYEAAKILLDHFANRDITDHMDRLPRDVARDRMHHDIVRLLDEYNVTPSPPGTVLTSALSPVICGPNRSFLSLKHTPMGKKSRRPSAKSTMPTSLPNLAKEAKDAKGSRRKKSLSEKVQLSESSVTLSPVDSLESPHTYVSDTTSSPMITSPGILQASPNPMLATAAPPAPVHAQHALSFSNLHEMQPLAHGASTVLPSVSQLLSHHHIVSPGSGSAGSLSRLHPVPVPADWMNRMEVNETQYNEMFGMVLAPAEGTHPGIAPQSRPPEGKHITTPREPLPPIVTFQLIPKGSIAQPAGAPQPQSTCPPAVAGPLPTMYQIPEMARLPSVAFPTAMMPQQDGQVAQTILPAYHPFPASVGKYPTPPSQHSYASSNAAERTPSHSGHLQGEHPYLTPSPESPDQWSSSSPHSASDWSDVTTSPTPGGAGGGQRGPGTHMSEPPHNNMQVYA
Compound,composite z-score [1],composite z-score [2],composite z-score [3],composite z-score [4],composite z-score [5],composite z-score [6],composite z-score [7],z-score [8],composite z-score [9],composite z-score [10]
C#CCN(C/C=C/c1ccccc1)[C@H](CO)c1ccccc1,-0.565,0.484,-0.182,-0.254,0.261,-0.516,-0.0706,-0.786 (inactive),0.288,0.0156
COC(=O)[C@@]1(Cc2ccc(F)cc2)[C@H]2c3cc(C(=O)N(C)C)n(Cc4cc(C)n(C)n4)c3C[C@H]2CN1C(=O)c1ccccc1,0.274,0.85,-0.19,0.515,1.61,1.66,1.29,0.0894 (inactive),0.967,0.0139
CC1CC/C=C\[C@H]2OC34C=CCN(Cn5nnc6ccccc65)C(=O)[C@H]3N(CCCCCO)C(=O)[C@@H]4C2C(=O)O1 (stereo not given in full),-0.05,-0.67,-0.148,-0.499,-1.38,-0.917,-0.417,-0.373 (inactive),-0.815,-0.251
C=CC[C@]12N=C(c3ccc(OCCCO)cc3)O[C@H]1c1ccccc1N(CCS(=O)(=O)c1ccccc1)C2=O,0.288,-0.312,0.0124,-0.0268,1.07,1.13,1.32,-3.1 (inactive),0.0964,-0.3
COCCOC(=O)N1C(=O)[C@@]2(c3cc(C#Cc4ccc(OC)cc4)ccc31)[C@H](c1ccc(O)cc1)N1[C@H](c3ccccc3)[C@H](c3ccccc3)OC(=O)[C@H]1[C@@H]2C(=O)Nc1nc2ccccc2s1,-0.304,0.262,-0.0724,0.554,1.29,1.06,1.24,2.63 (inactive),0.251,-0.249
COc1ccc([Si](C)(C)[C@@H]2[C@@H](CCn3cc([C@H](O)c4ccccc4)nn3)O[C@]3(C(=O)N(Cc4cccc(N5CCC5=O)c4)c4ccccc43)[C@H]2C)cc1,-0.0168,-0.185,-0.116,0.232,-0.205,0.292,0.729,0.795 (inactive),-0.162,-0.249
CCCCCN1CC=CC23O[C@@H]4C=CCOC(=O)[C@@H]4[C@H]2C(=O)N(C(C)CO)[C@@H]3C1=O (stereo not given in full),0.484,1.52,-0.195,-0.109,-0.825,0.913,1.49,-0.02 (inactive),-0.637,-0.399
CCCCN1CC=CC23O[C@@H]4/C=C\CCCOC(=O)C4[C@H]2C(=O)N(CCCO)[C@@H]3C1=O (stereo not given in full),0.228,-0.7,-0.036,-0.0326,-0.913,0.817,1.46,0.829 (inactive),-0.629,-0.318
CC[C@@H]1C=C(C(=O)O)[C@H](c2cccc3ccccc23)N1S(=O)(=O)c1ccc(C)cc1,-0.0805,-0.26,-0.0162,0.184,0.709,1.94,0.573,-3.41 (inactive),0.279,-0.0645
NC(=O)N1C(=O)C2C(C1=O)C1C=C(CCCO)C2C(C2CC2)N1Cc1cc2c(cc1Br)OCO2 (stereo not given),0.225,-0.13,-0.093,-0.33,-0.191,0.946,0.982,-0.472 (inactive),0.0364,-0.0994
O=C1C2C=CC(C(O)C=Cc3ccc([N+](=O)[O-])cc3)N(Nc3ccccc3F)C2C(=O)N1c1ccccc1 (stereo not given),0.133,0.537,0.0135,1.03,1.51,1.39,1.16,0.477 (inactive),1.11,0.0274
COC(=O)C(CC#Cc1ccc2c(c1)[C@]1(C(=O)N2)[C@H](c2ccc(O)cc2)N2[C@H](c3ccccc3)[C@H](c3ccccc3)OC(=O)[C@H]2[C@@H]1C(=O)N1CCN(c2ncccn2)CC1)C(=O)OC,0.136,0.215,-0.0035,0.349,0.577,1.86,1.35,-1.36 (inactive),0.599,0.351
O=C1C2C=CC(C(O)COCc3ccccc3)N(Nc3ccc([N+](=O)[O-])cc3)C2C(=O)N1c1ccccc1 (stereo not given),0.0903,-0.58,-0.0004,1.14,1.57,0.661,1.32,0.123 (inactive),1.44,-0.145
COCCCNC(=O)[C@]1(Cc2ccccc2)N=C(c2ccc(OCCCO)cc2)O[C@@H]1c1ccccc1CN=[N+]=[N-],0.134,0.719,0.0584,1.03,1.49,1.87,0.837,-2.22 (inactive),0.88,-0.156
CC(C)CN1C(=O)[C@@]2(c3ccc([N+](=O)[O-])cc3)CC(=O)N(C3CCCCC3)[C@@H]2c2ccc(CO)cc21,0.206,-0.72,-0.0954,-0.991,-0.649,-0.303,-0.429,0.953 (inactive),-1.09,-0.0994
NC(=O)[C@@H]1[C@H]2C(=O)O[C@H](c3ccccc3)[C@H](c3ccccc3)N2[C@H](c2ccc(OCCO)cc2)[C@@]12C(=O)Nc1ccc(C#CC3=CCCCC3)cc12,-0.342,0.18,-0.125,1.18,1.23,1.11,1.16,1.15 (inactive),0.447,-0.227
COCC(=C=CC[C@H](O)c1cccc(OCCO)c1)C[C@H](O)c1cc(Cl)cc(Cl)c1O,-0.173,0.0375,-0.045,0.502,0.524,0.79,1.38,-0.578 (inactive),0.181,-0.281

Compound,composite z-score [1],composite z-score [2],composite z-score [3],composite z-score [4],composite z-score [5],composite z-score [6],composite z-score [7],z-score [8],composite z-score [9],composite z-score [10]
O=C(NCc1ccccc1)[C@@H]1c2ccccc2C(=O)N(C2Cc3ccccc3C2)[C@H]1c1ccc(CO)cc1,0.335,0.0455,0.0017,0.526,0.501,1.02,0.971,-2.38 (inactive),0.435,-0.181
C=CC[C@]1(C(N)=O)COC(c2ccc(OCCCO)cc2)=N1,-0.123,0.38,-0.0407,0.282,0.85,0.0632,1.09,-0.25 (inactive),0.418,-0.0645
C[N+](C)(C)CCCCCCNC(=O)[C@H]1C[C@H]2C(=O)N[C@@H](Cc3ccccc3)C(=O)N2[C@H]1c1cccc(OCCO)c1,-0.429,0.652,-0.0266,0.293,0.357,0.318,1.31,3.64 (inactive),-0.0975,-0.0645
COC(=O)[C@]1(CCC(=O)OC(C)(C)C)N=C(c2ccc(OCCCO)cc2)O[C@@H]1c1ccccc1,1.11,-0.522,0.0679,-0.87,-0.668,0.791,1.14,-2.62 (inactive),-0.159,-0.233
COCCOC(=O)N1C(=O)[C@@]2(c3cc(C#CC4=CCCCC4)ccc31)[C@H](c1ccc(OCCO)cc1)N1[C@H](c3ccccc3)[C@H](c3ccccc3)OC(=O)[C@H]1[C@@H]2C(=O)N1CCc2cc(OC)c(OC)cc2C1,-0.16,0.36,-0.0242,0.666,1.43,0.395,1.15,-0.211 (inactive),0.596,-0.0994
COc1ccc(C(O)C2C=CC3C(=O)N(C)C(=O)C3N2N(c2ccccc2)c2ccccc2)c2ccccc12 (stereo not given),0.249,0.643,0.0346,0.412,0.295,0.85,0.894,-0.14 (inactive),0.284,0.576
COCCOC(=O)N1C(=O)[C@@]2(c3ccccc31)[C@H](C(N)=O)[C@H]1C(=O)O[C@H](c3ccccc3)[C@H](c3ccccc3)N1[C@@H]2c1ccc(O)cc1,0.0458,0.209,0.0709,0.166,-0.248,1.32,1.24,-0.939 (inactive),-0.404,0.0215
O=C(CS)NCCCCCNC(=O)[C@H]1C[C@H]2C(=O)NCC(=O)N2[C@H]1c1cccc(OCCO)c1,0.656,-0.498,-0.0579,-0.461,-1.2,1.33,0.375,3.3 (inactive),-0.793,-0.176
CCCC[C@@H]1C[C@H]1[C@@H](NC(=O)c1cccnc1)c1ccc(Cl)cc1,1.58,-1.02,-0.423,-1.77,-1.69,-0.549,-0.977,0.188 (inactive),-0.513,0.216
COC(=O)[C@@]1(Cc2ccc(OC)cc2)[C@H]2c3cc(C(=O)N4CCCC4)n(CCCNc4ncc(C(F)(F)F)cc4Cl)c3C[C@H]2CN1C(=O)c1ccccc1,0.965,0.103,0.578,0.583,1.7,1.71,0.709,2.95 (inactive),2.32,1.31
C=C(CCCC)C(=O)CC[C@@H](OC(C)=O)c1ccc(CO)o1,-0.327,0.349,-0.0729,0.726,-0.426,-0.306,-0.0318,0.514 (inactive),0.911,0.0505
C=CCOC(=O)[C@H]1[C@@H]2C(=O)O[C@@H](c3ccccc3)[C@@H](c3ccccc3)N2[C@@H](c2ccc(OCCOC(=O)[C@@H]3C[C@@H]4C(=O)N5CCC[C@H]5C(=O)N4[C@@H]3c3cccc(OCCO)c3)cc2)[C@]12C(=O)Nc1ccc(I)cc12,-0.34,1.19,-0.104,0.397,0.373,1.05,1.31,0.984 (inactive),0.447,-0.12
CN1C(=O)C2C=CC(C(O)c3ccccc3)N(N3CCCCC3)C2C1=O (stereo not given),-0.239,0.876,0.054,1.02,1.42,1.62,1.02,-1.13 (inactive),0.406,-0.0346
CCCCN1CC=CC23O[C@@H]4C=CCCOC(=O)C4[C@H]2C(=O)N(CCCCCO)[C@@H]3C1=O (stereo not given in full),-0.376,-0.055,-0.107,-0.0632,-1.06,-0.169,1.46,-0.834 (inactive),-0.79,0.107
CCOC(=O)C1=CC[C@@H](c2ccccc2)N(S(=O)(=O)c2ccc(C)cc2)[C@H]1c1ccc(CC)cc1,0.114,-0.0251,-0.0056,0.421,1.4,0.863,1.06,-3.16 (inactive),0.762,-0.0618
Cc1c(NC(=O)/C(C#N)=C/c2cccc([N+](=O)[O-])c2)c(=O)n(-c2ccccc2)n1C,-0.365,0.322,-0.112,0.0969,1.01,1.41,1.05,0.807 (inactive),-0.0089,-0.0994
